The results in this text go back to PubChem BioAssay (NCATS).

The nature of assay [1]: qHTS of pediatric cancer cell lines to identify multiple opportunities for drug repurposing: Primary screen for NB1643 cells (AID 1347099). Note: nearly all actives have a fitted effect of over 50% in size. Note: potency is the fitted concentration of half-maximal effect. The essentials: (§1)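 Luminescence from CellTiter-Glo served as readout of metabolically active cells after 48 h compound exposure. Titrations: MIPE 11-point, from 0.78 nM; NPC 8-point, from 0.59 nM (final). Concentration-response curves came straight from the primary screen.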

The nature of assay [2]: qHTS of pediatric cancer cell lines to identify multiple opportunities for drug repurposing: Primary screen for LAN-5 cells (AID 1347100). Note: potency is the fitted concentration of half-maximal effect. Summed up:
(§2)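 Cells (500-1,000/well) in growth media were settled 5 h at 37 degrees C, then given compounds for 48 h. Viability was read as CellTiter-Glo luminescence. Primary runs used MIPE at 11 points (0.78 nM-46 µM) and NPC at 8 points (0.59 nM-46 µM); follow-ups used 11 points.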

Assay [3] in a line: qHTS of pediatric cancer cell lines to identify multiple opportunities for drug repurposing: Primary screen for BT-12 cells (AID 1347101). Note: nearly all actives have a fitted effect of over 25% in size. Note: potency is the fitted concentration of half-maximal effect. The essentials: (§3)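 Cells (500-1,000/well) rested 5 h, then received compounds for 48 h; metabolically active cells were measured by CellTiter-Glo luminescence. Final concentrations spanned up to 46 µM (MIPE, 11-point) or 0.59 nM-46 µM (NPC, 8-point) in primary screens, 11-point in follow-ups.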

Assay [4] is described as follows: qHTS of pediatric cancer cell lines to identify multiple opportunities for drug repurposing: Primary screen for OHS-50 cells (AID 1347103). Note: nearly all actives have a fitted effect of over 40% in size. Note: potency is the fitted concentration of half-maximal effect. Summed up:
as §3

Assay [5] can be described thus: qHTS of pediatric cancer cell lines to identify multiple opportunities for drug repurposing: Primary screen for control Hh wild type fibroblast cells (AID 1347106).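 Note: series mostly up to about 46 µM; a drop in luminescence marks cytotoxicity and a rise apparent proliferation; nearly all actives have a fitted effect of over 55% in size.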 The essentials:
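Viability after 48 h compound treatment at 37C, 500-1,000 cells/well, read as ATP luminescence with CellTiter-Glo. Primary screens used 11-point (MIPE, 0.78 nM-46 µM) or 8-point (NPC, 0.59 nM-46 µM) final concentrations; follow-up screens used 11-point dilutions.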

Assay [6] can be described thus: qHTS of pediatric cancer cell lines to identify multiple opportunities for drug repurposing: Primary screen for Rh30 cells (AID 1347107). Note: series mostly up to about 46 µM; nearly all actives have a fitted effect of over 75% in size. Summed up:
as §2

Assay [7] can be described thus: qHTS of pediatric cancer cell lines to identify multiple opportunities for drug repurposing: Primary screen for Rh41 cells (AID 1347108).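 Note: series mostly up to about 46 µM; luminescence drop marks cytotoxic hits; nearly all actives have a fitted effect of over 70% in size.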 Summed up: as §1
A short description of assay [8]: qHTS of pediatric cancer cell lines to identify multiple opportunities for drug repurposing: Primary screen for Rh18 cells (AID 1347102). Note: nearly all actives have a fitted effect of over 65% in size. Summed up:
as §2

Assay [9] is described as follows: qHTS of pediatric cancer cell lines to identify multiple opportunities for drug repurposing: Primary screen for RD cells (AID 1347104). Note: nearly all actives have a fitted effect of over 55% in size. The essentials:
as §1

Assay [10] in a line: qHTS of pediatric cancer cell lines to identify multiple opportunities for drug repurposing: Primary screen for MG 63 (6-TG R) cells (AID 1347105). Note: nearly all actives have a fitted effect of over 50% in size. Note: potency is the fitted concentration of half-maximal effect. The essentials:
as §1

Assay [11] is described as follows: qHTS of pediatric cancer cell lines to identify multiple opportunities for drug repurposing: Primary screen for SK-N-SH cells (AID 1347098). Note: nearly all actives have a fitted effect of over 65% in size. Note: potency is the fitted concentration of half-maximal effect. Summed up: as §3
Assay [12] in a line: qHTS of pediatric cancer cell lines to identify multiple opportunities for drug repurposing: Confirmatory screen for A673 cells (AID 1347110).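 Note: potency is the fitted concentration of half-maximal effect; cells exposed to compound for 48 h before the viability read; nearly all actives have a fitted effect of over 65% in size.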 Summed up: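 qHTS titration format: primary MIPE 0.78 nM-46 µM (11 pts), NPC 0.59 nM-46 µM; confirmation 11 pts. 48 h, CTG luminescence.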

Each structure is given as a SMILES string. Records with an inconclusive call do not appear. Calls of active or inactive are those of the source. Calls come from the whole dose curve; as a rule, active = well fitted curve in the direction sought with a large enough effect; inconclusive = small, poorly fitted or top-dose-only effect, or another doubt; inactive = no such curve, though single readings can be large; an effect the other way counts as inactive or inconclusive.

With `CN1CCCC(CC2c3ccccc3Sc3ccccc32)C1` (stereo unspecified), the Potency entry in [1], in [5], in [6] and in assay [7] was “inactive” throughout. In addition, the Potency was 23.7 µM (active) in [2], 19.5 µM (active) in assay [3] and 24.6 µM (active) in assay [4].

As for `Nc1ccn([C@@H]2O[C@H](CO)[C@@H](O)C2(F)F)c(=O)n1`, the values for the Potency in assay [1] and in assay [2] were 0.0422 µM (active) and 0.075 µM (active), respectively. For the same molecule, the Potency result in assay [8], in assay [9], in assay [5], in [6] and in assay [7] was “inactive” throughout.

Regarding `Oc1c(Cl)cc(Cl)cc1Sc1cc(Cl)cc(Cl)c1O`, the Potency result in assay [3], in [8], in assay [9], in [5], in assay [6] and in [7] was “inactive” each time.

With `CN(C(=O)CN(CCO)CC(=O)N(C)C(C)(C)Cc1ccccc1)C(C)(C)Cc1ccccc1`, the Potency is 12.3 µM (active) in assay [3] and 17.4 µM (active) in assay [4]. Further, the Potency entry in [9], in assay [10], in assay [5] and in assay [7] was “inactive” in each case.

On to `COc1cc(-c2ccc(=O)[nH]n2)ccc1OC(F)F`, for which the Potency result in assay [1], in assay [2], in assay [3], in assay [8], in [4] and in assay [9] was “inactive” in each case. Besides, the Potency entry in assay [5] and in assay [7] was “inactive” each time.

For `O=C1[C@H]2CCCC[C@H]2C(=O)N1CCCCN1CCN(c2nsc3ccccc23)CC1`, the Potency result in assay [11], in assay [1], in assay [8], in assay [9], in assay [10] and in assay [5] was “inactive” throughout. Besides, the Potency entry in assay [6] is “inactive”.

With `CCOC(=O)[C@H](CCc1ccccc1)N[C@@H](C)C(=O)N1Cc2ccccc2C[C@H]1C(=O)O`, the Potency entry in assay [1], in assay [2], in assay [8], in [9], in assay [10] and in assay [5] was “inactive” each time.

Regarding `CCOc1ccc(Cc2nccc3cc(OCC)c(OCC)cc23)cc1OCC`, the Potency in assay [3] is 6.17 µM (active); in assay [4], 7.77 µM (active). For the same molecule, the Potency entry in assay [10] and in [5] was “inactive” throughout.

`C[C@@H](CN(C)C)CN1c2ccccc2Sc2ccccc21`: the Potency result in assay [1], in [2], in [10], in [5] and in [7] was “inactive” each time. In addition, the Potency in assay [4] was 21.9 µM (active).

On to `COc1c(C)c2c(c(O)c1C/C=C(\C)CCC(=O)O)C(=O)OC2`, for which the results for the Potency in [3] and in [12] were 0.692 µM (active) and 2.61 µM (active), respectively. The Potency entry in assay [5] and in assay [6] was “inactive” in each case.

For the molecule `COc1ccc(CN2CCN(C(c3ccc(F)cc3)c3ccc(F)cc3)CC2)c(OC)c1OC`, the Potency in assay [11] is 21.7 µM (active); in assay [4], 13.8 µM (active). The Potency result in assay [1], in assay [10] and in [5] was “inactive” each time.

Turning to `CC(=O)N/N=C/c1ccc([N+](=O)[O-])o1`, the Potency result in assay [5] and in assay [6] was “inactive” throughout.

As for `C=C(CC)C(=O)c1ccc(OCC(=O)O)c(Cl)c1Cl`, the values for the Potency in assay [11] and in assay [10] were 17.2 µM (active) and 21.1 µM (active), respectively. For the same molecule, the Potency result in assay [8], in [4] and in [5] was “inactive” each time.

`O=C(OCCOCCO)c1ccccc1Nc1cccc(C(F)(F)F)c1`: the Potency entry in assay [1], in [8], in [9], in assay [10], in assay [5] and in assay [6] was “inactive” throughout. In addition, the Potency entry in assay [7] is “inactive”. In addition, the Potency in [4] was 24.6 µM (active).

For `Cc1c(C)n(Cc2ccccc2)c2ccc(C(=O)OCCN(C)C)cc12`, the Potency result in [1], in assay [2], in assay [9], in assay [5], in assay [6] and in assay [7] was “inactive” throughout.

In the case of `COC1=CC(=O)C[C@@H](C)[C@]12Oc1c(Cl)c(OC)cc(OC)c1C2=O`, the Potency result in assay [1], in assay [9], in assay [5] and in [6] was “inactive” throughout.
